rCAG RNA binder = molecules binding r(CAG) RNA repeats; r(CAG) RNA repeat, TO-PRO-1 dye displacement fluorescence; inhibition, % at 3 µM; actives 1.3% (n = 370,000);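 active means inhibition above the plate cutoff, the mean of all test compounds on that plate plus 3 SD, cut at about 35% in these data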;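 further: 0% = DMSO alone and 100% = 100 µM mitoxantrone as full dye displacement; higher means more dye released from RNA so lower well fluorescence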
MPTP block = blocks calcium-induced mitochondrial swelling; isolated mouse mitochondria, Ca2+ swelling absorbance, 30 min; AID 602449; actives 1.4% (n = 360,000); inhibition, % at 10 µM;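 active means inhibition of 50% or more, scaled per plate between neutral and stimulator controls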;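 further: 0% = DMSO wells given calcium and 100% = 1 mM EGTA wells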
ADAM10 inh = ADAM10 inhibition, QFRET primary screen | recombinant ADAM10, EDANS/DABCYL FRET peptide cleavage, 3 h | AID 720582 | actives 0.62% (n = 370,000) | inhibition, % at 7 µM;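 active means inhibition above a per-campaign cutoff equal to the mean of compounds falling between control-based bounds plus 3 SD, cut at about 20% in these data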;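 further: 0% = DMSO wells while the 100% control is not disclosed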
proKLK7 act = activators of human kallikrein-7 zymogen | purified proKLK7, EDANS-DABCYL substrate fluorescence; 100% is mature enzyme control, 0% vehicle | activation, % at 7 µM | actives 0.9% (n = 370,000) | AID 652039;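 active means activation above the mean of all tested compounds plus 3 SD, computed per campaign excluding outliers beyond control limits, cut at about 13% in these data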
Pemphigus Ab inh = inhibitors of pemphigus antibody binding to human desmoglein-3; P32926; DSG3-coupled beads, scFv-anti-DSG3-GFP binding, flow cytometry; stronger effect = lower value; binding (percent of control), % at 10 µM; actives 0.48% (n = 310,000); AID 588358;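 active means binding more than 3 SD below its plate's average and above zero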;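 further: hits lower antibody fragment binding to DSG3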
ADAM17 inh = inhibitors of human ADAM17 | inhibition, % at 6.95 µM | P78536 | recombinant ADAM17, EDANS/DABCYL FRET peptide cleavage | actives 0.83% (n = 370,000);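 active means inhibition above the mean of compounds lying between control limits plus 3 SD, set per campaign, cut at about 8.5% in these data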;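 further: 0% = DMSO-only wells as the low control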
Target sequence (P78536 215-824 limits assumed): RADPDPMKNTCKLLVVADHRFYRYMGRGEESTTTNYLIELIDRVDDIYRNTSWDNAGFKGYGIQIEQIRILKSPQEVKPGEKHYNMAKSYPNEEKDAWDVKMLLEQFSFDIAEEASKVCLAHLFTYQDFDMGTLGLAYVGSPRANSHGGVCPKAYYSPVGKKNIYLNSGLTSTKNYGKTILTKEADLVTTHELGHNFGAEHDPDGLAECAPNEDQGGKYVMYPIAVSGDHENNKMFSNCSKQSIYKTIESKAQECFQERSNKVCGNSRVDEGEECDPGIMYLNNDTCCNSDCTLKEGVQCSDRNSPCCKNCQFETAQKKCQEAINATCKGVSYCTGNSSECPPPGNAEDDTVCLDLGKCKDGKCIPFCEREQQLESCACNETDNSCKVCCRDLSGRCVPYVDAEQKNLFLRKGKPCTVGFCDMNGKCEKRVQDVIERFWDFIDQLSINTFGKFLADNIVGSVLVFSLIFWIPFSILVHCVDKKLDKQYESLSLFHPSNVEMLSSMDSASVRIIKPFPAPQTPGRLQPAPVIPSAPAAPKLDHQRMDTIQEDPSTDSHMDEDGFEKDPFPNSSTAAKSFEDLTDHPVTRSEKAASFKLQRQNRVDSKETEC
KLK7 act conf = proKLK7 activation, confirmation; activation, % at 7 µM; purified proKLK7, EDANS-DABCYL substrate fluorescence; scaled: vehicle 0, mature enzyme 100; actives 68% (n = 3,200); shares compounds with proKLK7 act;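 active means activation, as change over the incubation, above the mean of all tested compounds plus 3 SD, cut at about 13% in these data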
EDANS-DABCYL int = counter-screen for kallikrein-7 activators: EDANS-DABCYL optical interference; shares compounds with proKLK7 act; EDANS-DABCYL substrate fluorescence interference, no enzyme, 4 h; solvent 0%, active enzyme control 100%; activation, % at 7 µM; actives 80% (n = 3,200); AID 686952;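 active means activation above the all-compound mean plus 3 SD, ignoring values outside control-based bounds, cut at about 4.8% in these data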;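 further: value is the 4 h activation minus the activation read at time zero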
ADAM10 confirm = human ADAM10 inhibition, confirmation | shares compounds with ADAM10 inh | inhibition, % at 6.95 µM | actives 1% (n = 2,100) | AID 743208 | ADAM10 QFRET peptide cleavage, EDANS fluorescence;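 active means inhibition above about 20% chosen separately for each screening run, limit read from the data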;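 further: 0% = DMSO wells and 100% = marimastat wells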
ADAM17 ctr = ADAM17 inhibition, counter-screen for ADAM10 exosite hits; shares compounds with ADAM10 inh; ADAM17 QFRET peptide cleavage, EDANS fluorescence; inhibition, % at 6.95 µM; actives 0.5% (n = 2,100);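 active means mean triplicate inhibition above the solvent-only control wells' mean plus 3 SD, cut at about 12% in these data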;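 further: 0% = DMSO wells and 100% = marimastat wells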
* hit, by the source's call. Only some compounds are listed: those with a hit (about 4.7% of all), similar ones and a draw of the others.

`O=c1[nH]c2ccccc2n1C1CCN(C(c2cccc3ccccc23)c2nnnn2Cc2ccccc2)CC1` (configuration not stated) gave rCAG RNA binder 16, MPTP block -2, ADAM10 inh 18, proKLK7 act 1 and ADAM17 inh 6.
COc1cc2c(cc1OC)CC[N+](C)=C2 was read as rCAG RNA binder -1, MPTP block -2, ADAM10 inh inactive, proKLK7 act 43*, Pemphigus Ab inh 112, ADAM17 inh -208, KLK7 act conf 58* and EDANS-DABCYL int 53*.
Screening CC(=O)OC1C(O)C2=C3C4(C)C1C(C)(C)C(=O)CC4C3(O)C(OC(C)=O)C1(CC1C)C2=O (configuration not stated) returned rCAG RNA binder 4, MPTP block -1, ADAM10 inh 1, proKLK7 act 0 and ADAM17 inh -1.
`COc1ccc(-c2cc(=Nc3cccc(C(=O)O)c3)c3cc(C)ccc3o2)cc1` gave rCAG RNA binder 11, MPTP block -1, ADAM10 inh inactive, proKLK7 act -8, Pemphigus Ab inh 101 and ADAM17 inh -486.
COc1ccc2c(c1)c(C(=O)C(C)N1CCCCC1)c(C)n2C (configuration not stated) was read as rCAG RNA binder -1, MPTP block 0, ADAM10 inh 0, proKLK7 act -1, Pemphigus Ab inh 96 and ADAM17 inh -4.
`C=C1C(=O)OC2CC3(C)OC3C3OC3C3=CC(OC3=O)C12` (configuration not stated) gave rCAG RNA binder 2, MPTP block -1, ADAM10 inh -11, proKLK7 act 0 and ADAM17 inh 0.
`OCCN1C2CCC1CC(O)(c1ccc(F)cc1)C2` (configuration not stated) gave rCAG RNA binder -1, MPTP block -1, ADAM10 inh -2, proKLK7 act 0, Pemphigus Ab inh 88 and ADAM17 inh -2.
`O=c1[nH]c2ccccc2n1C1CCN(C(c2cccs2)c2nnnn2-c2ccc3c(c2)OCCO3)CC1` (configuration not stated) gave rCAG RNA binder 8, MPTP block -3, ADAM10 inh 20*, proKLK7 act 0, ADAM17 inh 7, ADAM10 confirm 8 and ADAM17 ctr 2.
`CCC1C(c2ccccc2)NC(c2ccccc2)CC1(O)c1ccc(F)cc1` (configuration not stated) gave rCAG RNA binder -4, MPTP block 8, ADAM10 inh 21*, proKLK7 act 1, ADAM17 inh 5, ADAM10 confirm 4 and ADAM17 ctr 1.
`CCN(CCNc1ccc([N+](=O)[O-])c2cccnc12)S(=O)(=O)c1ccc(Cl)cc1` gave rCAG RNA binder 14, MPTP block 13, ADAM10 inh 22*, proKLK7 act -1, Pemphigus Ab inh 96, ADAM17 inh 7, ADAM10 confirm 5 and ADAM17 ctr 1.
For COc1ccc(-n2nnnc2C(c2cccc(OC)c2OC)N2CCC(n3c(=O)[nH]c4ccccc43)CC2)cc1 (configuration not stated) the results were rCAG RNA binder 8, MPTP block 0, ADAM10 inh 3, proKLK7 act 0 and ADAM17 inh 3.
`COc1ccc(-n2nnnc2C(c2cccc3ccccc23)N2CCC3(CC2)C(=O)NCN3c2ccccc2)cc1` (configuration not stated) gave rCAG RNA binder 13, MPTP block 3, ADAM10 inh 21*, proKLK7 act 0, ADAM17 inh 9, ADAM10 confirm 10 and ADAM17 ctr 3.
`COc1ccc(C(c2nnnn2-c2c(C)cccc2C)N2CCC(n3c(=O)[nH]c4ccccc43)CC2)cc1` (configuration not stated) gave rCAG RNA binder 11, MPTP block -1, ADAM10 inh 23*, proKLK7 act 0, ADAM17 inh 9.7*, ADAM10 confirm 6 and ADAM17 ctr 2.
For O=c1[nH]c2ccccc2n1C1CCN(C(c2cc3ccccc3o2)c2nnnn2Cc2ccccc2)CC1 (configuration not stated) the results were rCAG RNA binder 12, MPTP block 0, ADAM10 inh 23*, proKLK7 act -1, ADAM17 inh 8, ADAM10 confirm 10 and ADAM17 ctr 3.
Screening O=c1[nH]c2ccccc2n1C1CCN(C(c2ccccc2OC(F)(F)F)c2nnnn2-c2ccc3c(c2)OCCO3)CC1 (configuration not stated) returned rCAG RNA binder 12, MPTP block -1, ADAM10 inh 33*, proKLK7 act 0, ADAM17 inh 15*, ADAM10 confirm 11 and ADAM17 ctr 2.
Cc1nc2ccc(Br)cc2c(=O)n1-c1ccc([N+](=O)[O-])c(C(F)(F)F)c1 was read as rCAG RNA binder 2, MPTP block 1, ADAM10 inh 23*, proKLK7 act 0, Pemphigus Ab inh 104, ADAM17 inh 5, ADAM10 confirm 1 and ADAM17 ctr 0.
`O=C(c1cc(F)ccc1F)C1CCCN(Cc2ccc3nonc3c2)C1` (configuration not stated) gave rCAG RNA binder -4, MPTP block 4, ADAM10 inh -1, proKLK7 act 0, Pemphigus Ab inh 112 and ADAM17 inh -1.
Screening O=C1Nc2ccccc2C(c2ccccc2)=NC1O (configuration not stated) returned rCAG RNA binder 2, MPTP block 0, ADAM10 inh 11, proKLK7 act 0, Pemphigus Ab inh inconclusive and ADAM17 inh -2.
For COc1cccc(C(c2nnnn2-c2ccc3c(c2)OCCO3)N2CCC(n3c(=O)[nH]c4ccccc43)CC2)c1OC (configuration not stated) the results were rCAG RNA binder 13, MPTP block -1, ADAM10 inh 21*, proKLK7 act 0, ADAM17 inh 4, ADAM10 confirm 7 and ADAM17 ctr 1.

Screening data (PubChem BioAssay)
